Ec RNAP inh: blocks E. coli RNA polymerase transcription; 62,000 compounds, 0.2% hits; fluorescence transcription assay; inhibition, %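 (tested at 10 µM)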; in the data active = inhibition above about 20%;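 note: 0% = enzyme without compound and 100% = no enzyme blank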
HePTP inh: blocks human HePTP tyrosine phosphatase; recombinant HePTP phosphatase activity, OD absorbance; inhibition, % at 20 µM; 110,000 compounds, 0.64% hits; AID 521; in the data active = inhibition above about 50%;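 note: plate controls were vehicle for no effect and reference inhibitor for full effect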
Target sequence (P35236 whole entry, looked up): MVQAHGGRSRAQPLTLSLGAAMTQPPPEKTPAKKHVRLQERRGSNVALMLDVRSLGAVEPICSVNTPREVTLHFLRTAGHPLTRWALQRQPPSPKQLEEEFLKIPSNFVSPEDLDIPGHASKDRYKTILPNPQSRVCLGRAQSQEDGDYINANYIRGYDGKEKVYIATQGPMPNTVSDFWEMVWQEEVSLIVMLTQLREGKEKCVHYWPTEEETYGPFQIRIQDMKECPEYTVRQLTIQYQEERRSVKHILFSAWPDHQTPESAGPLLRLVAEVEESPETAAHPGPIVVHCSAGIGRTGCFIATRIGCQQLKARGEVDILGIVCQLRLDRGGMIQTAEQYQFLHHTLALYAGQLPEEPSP
HER2 expr 66K: Her2 kinase expression inhibition; P04626; SKBR-3 HER2 protein level, AlphaScreen, 18-24 h; active compounds read low; HER2 level % of control, % at 10 µM; 65,000 compounds, 0.69% hits; AID 645;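 active = HER2 level under 5% of the carrier-only control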;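 note: 100% = DMSO carrier and 0% = 500 nM PU-H71 HSP90 inhibitor; lower value means stronger loss of Her2 protein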
TNAP act mid DEA: activates human TNAP at intermediate phosphate acceptor concentration | activation factor at 20 µM | purified TNAP, CDP-star luminescence, 100 mM DEA, 30 min; active compounds read high; scale: 0 levamisole-inhibited, 1 vehicle-only enzyme | 64,000 tested, under 10 active | AID 813 | P05186;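 active = activation factor of at least 2 at 20 µM, relative to controls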
Hsp90 inh: displaces geldanamycin probe from tumor Hsp90; P07900; NCI-N417 lysate Hsp90, Cy3B-geldanamycin FP displacement; inhibition, % at 30 µM; 64,000 compounds, 0.35% hits;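 active = inhibition above 50%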;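 note: 0% = tracer plus lysate wells and 100% = tracer alone without lysate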
MT1-MMP txn act: activates MT1-MMP transcription | HT1080 MT1-MMP promoter luciferase reporter, luminescence, overnight; active compounds read high | activation factor at 10 µM | 86,000 compounds, 0.16% hits;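 active = activation factor of at least 2 for MT1-MMP transcription at 10 µM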
* marks the source's active call; other numbers are inactive results; nt = no result shown; ! = a repeat was not active. Rows were chosen to be rich in hits. Some 1.1% of all compounds tested hit in one or more screens of this group.

SMILES	Ec RNAP inh	HePTP inh	HER2 expr 66K	TNAP act mid DEA	Hsp90 inh	MT1-MMP txn act
COC(=O)c1ccc(-n2c(C)cc(/C=C3/SC(N)=NC3=O)c2C)cc1	nt	-9	nt	nt	nt	nt
CCn1c(SCC(=O)C(C)(C)C)nnc1-c1ccccn1	12	4	91	0.9	1	1.2
O=C(/C=C/c1cccc([N+](=O)[O-])c1)Nc1ccc2nn(-c3ccccc3)nc2c1	nt	102*	nt	nt	nt	nt
CC1=Nc2ccccc2/C1=C\c1c(O)n(-c2ccccc2)c(=O)[nH]c1=O	nt	-7	nt	nt	nt	nt
Fc1ccc(NC(=S)Nc2ccc(Nc3ccccc3)cc2)cc1	nt	-8	nt	nt	nt	nt
CCOC(=O)c1ccc2c(c1)C1C=CCC1C(c1cccc([N+](=O)[O-])c1)N2 (stereo unspecified)	nt	-13	nt	nt	nt	nt
O=C(/C=C/c1ccco1)Nc1ccc(Cl)cc1Cl	nt	8	nt	nt	nt	nt
O=C1N=c2ccccc2=C1c1sc(=S)[nH]c1O	nt	70*	nt	nt	nt	nt
O=C(O)c1ccc2c(c1)C1C=CCC1C(c1cccc([N+](=O)[O-])c1)N2 (stereo unspecified)	nt	102*	nt	nt	nt	nt
O=C(Nc1nc2c(ccc3ccccc32)s1)c1ccco1	1	1	8	0.9	-2	2.3*
CCOCCOC(=O)c1cccc(NC(=O)/C=C/c2ccccc2)c1	nt	6	nt	nt	nt	nt
Cc1ccc(C)n1-c1ccccc1C(=O)O	nt	104*	nt	nt	nt	nt
CC1CCc2c(sc3ncnc(N4CCOCC4)c23)C1 (stereo unspecified)	9	2	-29*	1	nt	nt
O=[N+]([O-])c1cc([N+](=O)[O-])c2oc(-c3ccccc3)c(Br)c2c1O	nt	104*	nt	nt	nt	nt
O=C(N=Nc1c(O)[nH]c2c(Br)cc(Br)cc12)c1ccco1	nt	-11	nt	nt	nt	nt
COc1cccc(OCCOc2cccc(/C=c3\sc4nc5ccccc5n4c3=O)c2)c1	nt	2	nt	nt	nt	nt
CCc1cccc(NC(=O)Cc2ccccc2)c1	nt	102*	nt	nt	nt	nt
CCOC(=O)C1=C(C)N(c2ccccc2)C(=S)NC1c1ccc(Br)cc1 (stereo unspecified)	nt	7	nt	nt	nt	nt
Cc1ccc(C)n1-c1ccc(N2CCOCC2)nc1	1	6	-19*	0.9	-6	1.1
COC(=O)C1=NNC2(C)C(=O)N(c3ccccc3C)C(=O)C12 (stereo unspecified)	nt	7	nt	nt	nt	nt
CCOc1cc(/C=N/NC(=O)c2cc(-c3ccc4ccccc4c3)n[nH]2)ccc1O	nt	-15	nt	nt	nt	nt
O=C(O)c1cccc(N2C(=O)c3ccc(OCCOc4ccc5c(c4)C(=O)N(c4cccc(C(=O)O)c4)C5=O)cc3C2=O)c1	nt	104*	nt	nt	nt	nt
COc1ccc(/C=C/C(=O)Nc2cc3nn(-c4ccc(C)cc4)nc3cc2C)cc1	nt	3	nt	nt	nt	nt
COc1ccc(OC)c(/C=C2\C(=O)N(c3ccc(S(N)(=O)=O)cc3)N=C2C)c1	nt	68*	nt	nt	nt	nt
Nc1nnnn1/N=C/C(Br)=C/c1ccccc1	7	10	-20*	0.9	-2	1.6
SMILES	Ec RNAP inh	HePTP inh	HER2 expr 66K	TNAP act mid DEA	Hsp90 inh	MT1-MMP txn act
Cc1cc(N2C(=O)NC(=O)/C(=C\c3ccc(N(C)C)o3)C2=O)ccc1Br	nt	-8	nt	nt	nt	nt
Cc1cccc(Nc2ccccc2C(=O)O)c1C	7	-2	98	0.9	3	1.2
CCc1cccc(NC(=O)CCc2ccccc2)c1	nt	-4	nt	nt	nt	nt
C=CCOC(=O)C1=C(C)Nc2nnnn2C1c1cc(OC)ccc1OC (stereo unspecified)	-6	7	-18*	1	1	1.1
Oc1cc2c(c(Cl)c1O)CCNCC2c1ccccc1 (stereo unspecified)	nt	nt	nt	nt	82*	nt
O=C(/C=C/c1ccco1)Nc1cccc([N+](=O)[O-])c1	nt	62*	nt	nt	nt	nt
CN(C)c1ccc(Nc2nc(-c3cccnc3)cs2)cc1	-11	8	92	0.8	38	2*
O=C(NCCCn1ccnc1)c1noc2c1CCCC2	3	6	96	0.9	-3	1
CCCCCC(=O)N1CC2(C)CN(C(=O)CCCCC)CC(C)(C1)C2=O	5	1	96	0.9	120*	1.1
C=CCN1C(=O)/C(=C\c2ccc(-c3ccc(F)cc3)o2)C(=O)NC1=S	nt	62*	nt	nt	nt	nt
O=c1cc(C(F)(F)F)nc(Sc2c(-c3ccccc3)c3cc(Cl)ccc3[nH]c2=O)[nH]1	nt	7	nt	nt	nt	nt
O=c1cc(-c2ccc(O)cc2)oc2cc(O)cc(O)c12	nt	nt	nt	nt	-3	nt
O=C(O)c1ccccc1NCN1C(=O)C2CC=C(Cl)CC2C1=O (stereo unspecified)	6	9	-22*	0.9	0	1.1
O=C(CSc1ccccn1)N/N=C/c1ccc(Br)cc1	nt	-18	nt	nt	nt	nt
O=C(OCC#CCSc1nnc(-c2ccccc2)o1)c1ccco1	-4	8	100	0.9	-3	1.1
Cc1ccc(-c2noc(C3CCCN(C(=O)c4c(F)cccc4F)C3)n2)cc1 (stereo unspecified)	8	-1	0.1*	0.9	-4	1.1
CC(C)(C)NC(=O)CSc1ncnc2c1nnn2Cc1ccccc1Cl	-3	8	4.8*	0.9	-2	0.8
COC(=O)CN1C(=O)/C(=C\c2ccc(F)cc2)SC1=S	nt	2	nt	nt	nt	nt
O=C(Nc1ccc2oc(-c3ccccc3F)nc2c1)c1cccc([N+](=O)[O-])c1	nt	99*	nt	nt	nt	nt
COc1ccc(OC)c(N2C(=O)CC(Cc3cc(C)cc(C)c3)C2=O)c1 (stereo unspecified)	nt	97*	nt	nt	nt	1.1
CCCCOC(=O)c1cccc(NC(=O)c2ccc(OC)cc2)c1	nt	104*	nt	nt	nt	nt
O=C(NC(NC(=O)c1ccco1)c1ccc(Br)cc1)c1ccco1	nt	104*	nt	nt	nt	nt
O=C(c1sc2ccccc2c1Cl)N1CCC(Cc2ccccc2)CC1	nt	8	nt	nt	nt	nt
COc1ccc(C(=O)N2CCN(C(=O)c3cccc4ccccc34)CC2)cc1OC	nt	-6	nt	nt	nt	nt
CC(C)OCC(O)CNc1ccccc1 (stereo unspecified)	nt	-1	nt	nt	nt	nt
SMILES	Ec RNAP inh	HePTP inh	HER2 expr 66K	TNAP act mid DEA	Hsp90 inh	MT1-MMP txn act
O=C(CC(=O)c1cc(Cl)ccc1O)c1ccc(F)cc1	nt	8	nt	nt	nt	nt
Cc1cc(NC(=O)c2ccc(-c3ccc(Cl)cc3)o2)ccc1NC(=O)c1ccco1	nt	61*	nt	nt	nt	nt
C=CCN1C(=O)/C(=C\c2ccc(-c3ccc(C(=O)O)cc3)o2)C(=O)NC1=S	nt	102*	nt	nt	nt	nt
Cn1cc(-c2nnc(-c3ccccc3)o2)c2ccccc21	nt	nt	nt	nt	nt	2.3*
N#C/C(=C\c1cc2c(cc1[N+](=O)[O-])OCO2)C(=O)Nc1cccc(Br)c1	nt	-10	nt	nt	nt	nt
CC1=CC(C)(C)Nc2ccc(OC(=O)c3ccco3)cc21	-5	-9	-20*	0.9	14	0.2
COCn1c(-c2ccc(OC)cc2)nc2ccccc21	nt	nt	nt	nt	nt	1.9
O=C(Nc1ccc(OC(F)(F)F)cc1)c1cc2ccccc2o1	nt	9	nt	nt	nt	nt
O=C(Nc1nnc(C23CC4CC(CC(C4)C2)C3)s1)c1ccco1	nt	nt	114	nt	1	2*

Screening data as filed in PubChem.
